From PubChem BioAssay AID652065 (The Scripps Research Institute Molecular Screening Center, 2013) come the findings set out here.

The campaign covered roughly 4,300 compounds. About 3,000 (70%) were called active. So high a share suggests a set chosen from earlier hits. A selection follows. Unmarked numbers belong to inactive results.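 The calls were made as follows: active = inhibition above a per-plate cutoff, the mean inhibition of sample wells plus 3 SD (cut at about 35% in these data); inactive = the rest.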

The nature of the test: small molecules binding CAG repeat RNA – biochemical, fluorescence, confirmation (AID 652065).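 Also: loss of TO-PRO-1 fluorescence as compound displaces dye from 1x1 AA loop RNA; 0% = DMSO only wells and 100% = 100 µM mitoxantrone.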 The settings on record: r(CAG) RNA repeat, TO-PRO-1 dye displacement fluorescence; at 3 µM; hits give high values.
As usually defined, the inhibition is the change of the read-out against control, counted positive when it falls. On to `COc1cccc(N2C(=O)NC(=O)/C(=C\c3ccc([N+](=O)[O-])s3)C2=O)c1`, for which the inhibition was 48% (active).
Under `O=C1NC(=O)N(Cc2ccco2)C(=O)/C1=C\c1ccc(-c2ccc(F)cc2)o1` stands 20.4%; under `COc1ccc(N2C(=O)/C(=C/c3ccco3)C(=O)NC2=S)cc1`, 87% (active).
Under `O=C1NC(=O)N(c2ccccc2)C(=O)/C1=C/c1ccc([N+](=O)[O-])s1` stands 61.7% (active).
For the compound `CC/C(=N\NC(=O)c1ccccc1O)c1c(O)n(Cc2ccccc2)c(=O)[nH]c1=O`, the inhibition was 75.3% (active).
In the case of `O=C1CC(=O)N(Cc2ccccc2)C(=O)N1CCCCCCN1C(=O)CC(=O)N(Cc2ccccc2)C1=O`, the inhibition was 54.7% (active).
Under `COc1ccc2c(c1)[C@@]13CCCCC1[C@@H](C2)NCC3` (some centres not stated) stands -0.72%.
